Compounds with a hit are over-represented: about 10% of the library has one in this group of screens.
CtBP-E1A blk – CtBP/E1A binding inhibition | 0.49% of 340,000 active | AlphaScreen GST-E1A/His-CtBP binding, 1536-well; active compounds read low | activity change, % (test concentration not listed) | AID 651724; in the data active = activity change below about -65%; inconclusive = mostly about -30% to -63%
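In 5 uL wells, 23 nL compound meets equimolar GST-E1A and His-CtBP (5X stock 125 nM each) for 2 h, 37 °C. Beads (5X, 50 ug/mL) then 1 h, 37 °C, dark.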
HP1b binding inh – blocks HP1-beta chromodomain binding to methylated histone tails; Potency, µM (titrated, usually from 114 µM), usual class: inhibitors; 0.56% of 390,000 active; AlphaScreen HP1-beta / biotin-H3K9me3 peptide binding; also: nearly all actives have a fitted effect of over 70% in size
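HP1-beta protein (50 nM final) preincubated 30 min at room temperature with biotinylated H3(1-18)K9me3 peptide (50 nM) in PBS pH 7.4, 0.01% Tween-20, then compound added for 30 min. AlphaScreen streptavidin donor/nickel chelate acceptor beads (10 ug/mL final), 30 min dark, luminescence read.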
BAZ2B block – blocks human BAZ2B; 4.4% of 360,000 active; Potency, µM (series often up to 114 µM), most hits filed as inhibitors; Q9UIF8; AlphaScreen BAZ2B-H3K14Ac peptide displacement; AID 504333; also: nearly all actives have a fitted effect of over 60% in size
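AlphaScreen luminescence quantifies BAZ2B engagement of H3K14Ac peptide; the protein and biotinylated peptide are both at 50 nM final, buffer PBS pH 7.4 with 0.01% Tween-20, all steps at room temperature.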
JMJD2A Tudor – inhibitors of human JMJD2A Tudor domain; O75164; AlphaScreen JMJD2A-Tudor / H3K4me3 peptide binding; Potency, µM (titrated, usually from 114 µM), usual class: inhibitors; 4.4% of 390,000 active; AID 504339; also: nearly all actives have a fitted effect of over 50% in size
Six1-Eya2 blk – blocks human Six1 binding to Eya2; AlphaScreen GST-Six1/His-Eya2 binding, biochemical; active compounds read low; activity change, % (concentration not given with the values); 0.56% of 360,000 active; AID 651725; in the data active = activity change below about -65%; inconclusive = mostly about -30% to -63%
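AlphaScreen with GST-Six1 and His-Eya2 (5X mix: 250 nM and 500 nM), glutathione donor and nickel acceptor beads; buffer 50 mM Tris pH 8.0, 300 mM NaCl, 1 mM TCEP; 1 h at 37 C in the dark.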
G9a block – blocks human histone lysine methyltransferase G9a | Q96KQ7 | AID 504332 | G9a H3K9 monomethylation, AlphaScreen, 2 h | Potency, µM (doses to about 102 µM), usual class: inhibitors | 8.8% of 350,000 active; also: nearly all actives have a fitted effect of over 75% in size
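G9a (20 nM) was preincubated 15 min with compound, then reacted 2 h at room temperature with 500 nM biotin-H3K9 peptide and 20 µM SAM. Monomethyl-H3K9 detected by AlphaScreen using anti-H3K9me1 antibody.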
Hits are given with their value; 0 = inactive; ? = inconclusive; - = no result given; ! = not active in a repeat; [ ] = another dose, or the depositor's remark. Unless noted, calls follow the shape of the dose curve; as a rule, active = well fitted inhibition curve with a large enough effect; inconclusive = small, poorly fitted or top-dose-only effect; inactive = no such curve, though single readings can be large or run the other way.

SMILES	CtBP-E1A blk	HP1b binding inh	BAZ2B block	JMJD2A Tudor	Six1-Eya2 blk	G9a block
CCCCNC(=O)c1onc(CSc2nc3ccccc3[nH]2)c1C(=O)NCCCC	0	0	0	0	0	71µM
COc1ccc(C2=Nn3c(nnc3-c3ccc(OC)cc3OC)SC2)cc1	-	-	-	0	-	-
CSCC[C@H](NC(=O)OC(C)(C)C)C(=O)N/N=C/c1cccc2cccnc12	-75	0	?	?	?	?
CC1(C)C2CCC1(C)C(NCC(O)COc1ccc(C#N)cc1)C2 (centres undefined)	0	0	25.1µM	12.6µM	0	?
CC1(C(=O)NCc2cccs2)Cc2c(-c3ccccc3)ccnc2O1 (centres undefined)	0	-	-	-	0	-
Cc1cccc(CC(=O)NCCc2csc(-c3ccc(C(F)(F)F)cc3)n2)c1	-	0	0	0	-	0
Cc1ccccc1S(=O)(=O)N1CCN(c2ccc3c(c2)C2CC3CCN2C(=O)OCc2ccccc2)CC1 (centres undefined)	0	-	-	-	0	-
CC(C)(C)C1CCC(=NNc2ncc(C(F)(F)F)cc2Cl)CC1 (centres undefined)	0	0	79µM	0	0	0
CCc1ccccc1NC1=NCC(=O)N1Cc1ccc(OC)cc1	0	0	?	0	0	45µM
CCN1CCc2c(sc(-n3cccc3)c2C(C)NC(=O)Nc2ccccc2C)C1 (centres undefined)	-	0	?	0	-	?
CCOC(=O)[C@]12CCCC=C1N(Cc1ccccc1)C(=O)[C@H](CC(=O)NCCCN1CCCC1=O)C2	0	-	-	-	0	-
C=CCn1c(Sc2ncc([N+](=O)[O-])s2)n[nH]c1=O	0	0	0	0	?	11µM
CC(N)=O	-	-	-	-	-	0.79µM
CCOC(=O)C1CCCN(S(=O)(=O)c2cc3c4c(c2)CCN4C(=O)CC3)C1 (centres undefined)	0	0	0	0	0	?
O=C1NC(=S)S/C1=C\c1cc(Cl)ccc1Cl	0	0	-	?	0	-
CN(C(=O)c1sc2nc(N3CCCC3)c3c(c2c1N)CC(C)(C)OC3)c1ccccc1	-	0	0	0	0	45µM
CC(C)(C)c1ccc(OCCNCc2ccccc2)cc1	0	?	0	2.2µM	0	45µM
OC(CNCC(c1ccc(Cl)cc1Cl)c1c[nH]c2ccccc12)c1ccccc1 (centres undefined)	0	?	?	35.5µM	0	50.1µM
CCOc1ccsc1C(=O)O	0	0	0	0	0	0
CCCCCCCCCCCCCCCC(=O)OC(CC(=O)O)C[N+](C)(C)C (centres undefined)	0	0	0	0	0	32µM!
CCC(=O)NC(=S)Nc1ccc(NC(=O)COc2ccc(Cl)cc2Cl)cc1	0	0	0	0	0	0
Cc1c(Nc2c3c(c(C#N)c4nc5ccccc5n24)CCC3)c(=O)n(-c2ccccc2)n1C	-	-	0	-	-	50.1µM
COc1cc(C2Nc3ccccc3C(=O)N2c2ccccc2OC)ccc1O (centres undefined)	0	0	?	0	0	0[2.33 µM]
O=S(=O)(O)c1cccc(N=Nc2c(O)ccc3ccccc23)c1	-	?	11µM	?	0	-
O=C1NC(=S)S/C1=C\c1cc2ccccc2nc1N1CCCCC1	0	0	0	45µM	0	0
SMILES	CtBP-E1A blk	HP1b binding inh	BAZ2B block	JMJD2A Tudor	Six1-Eya2 blk	G9a block
Cc1cccc(OCC(=O)N/N=C/C=C/c2ccco2)c1	0	0	?	0	0	8.9µM
COc1ccc(NC(=O)CN(C)C(=O)c2cc3c(s2)CCC3)cc1	0	13µM	6.3µM	14µM	0	13µM
CC1CCN(CCC(=O)Nc2ccc3c(c2)OCCO3)CC1	-	-	56.2µM	-	-	0
Cc1cc2nc(-c3ccc(C#N)cc3)c(Cc3ccsc3)n2c(C)c1Br	0	-	-	-	0	-
COc1ccc(/C(C)=N/NC(=O)c2ccc(N(C)C)cc2)cc1	0	0	0	0	0	-
Cc1ccc2oc(C(=O)N(Cc3ccc(N(C)C)cc3)C3CCS(=O)(=O)C3)c(C)c2c1 (centres undefined)	?	?	11.2µM	20µM	?	25.1µM
O=c1oc2ccccc2c(O)c1C=Nc1cccnc1	0	0	0	?	0	50µM
COC(=O)CNC(=O)N1CCN(S(=O)(=O)c2ccc3c(ccn3C)c2)CC1	-	0	0	0	-	0
COc1ccccc1Nc1ccc2c(O)cc(S(=O)(=O)O)cc2c1	-88	22µM	-	20µM	-79	-
CCNc1nc(SC(C)C(=O)OC)nc(N(C)C)n1 (centres undefined)	0	0	0	0	0	0
